Test [1] in a line: Nuclear factor erythroid 2-related factor 2/antioxidant responsive element (Nrf2/ARE) small molecule agonists: qHTS cell viability counter screen in human keratinocytes (AID 1919968; active = well fitted cell-killing curve with a large enough effect in the repeat runs; note: nearly all actives have a fitted effect of over 55% in size). The gist of the method:
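Measured as CellTiter-Fluor fluorescence, this readout tracks cytotoxicity in the same wells as the ARE-luciferase screen. HaCaT reporter cells (1,500/well) received compounds after a 5 h pre-incubation and were exposed for 23 h.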

A short description of test [2]: Nuclear factor erythroid 2-related factor 2/antioxidant responsive element (Nrf2/ARE) small molecule agonists: luciferase reporter gene qHTS assay in human keratinocytes (AID 1919969). Note: nearly all actives have a fitted effect of over 35% in size.
The nature of test [3]: G protein-coupled receptor (GPCR) small molecule agonists, calcium flux assay: HEK293 wild type cell line counter screen (AID 1920065). The method in brief:
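Readout: fluorescence at 480 nm excitation/540 nm emission, sampled at 1 s intervals for 3 min. Cells had been cultured 18 h, then dye-loaded 1 h at 37 C before compound or ATP addition.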
On the technique in general: Calcium flux is commonly read through the fluorescence of an indicator in the cells.

Test [4] in a line: p53 small molecule agonists, cell-based qHTS assay with human liver microsomes (AID 1963577).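 For activation: p53 response element beta-lactamase reporter cells with liver microsomes plus NADPH.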 Note: potency is the fitted concentration of half-maximal effect. The method in brief: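 Steps: plate p53RE-bla cells, incubate 5 h at 37 C; add compound in DMSO; add microsomes (0.5 mg/mL final) and NADPH (0.5 mg/mL final); incubate 16 h at 37 C; add LiveBLAzer, 2 h RT; read fluorescence.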
(In general: In qHTS, concentration-response curves come from the screen itself.)

A short description of test [5]: p53 small molecule agonists, cell-based qHTS assay with human liver microsomes: qHTS cell viability counter screen (AID 1963579). Note: nearly all actives have a fitted effect of over 45% in size. The gist of the method: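 After the 460/530 nm beta-lactamase read, CellTiter-Glo was added to the same wells and luminescence measured after 30 min at room temperature, giving viability of p53RE-bla cells treated 16 h with compounds plus microsomes and NADPH.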

Test [6] is described as follows: p53 small molecule agonists, cell-based qHTS assay with rat liver microsomes: qHTS cell viability counter screen (AID 1963580). Note: nearly all actives have a fitted effect of over 45% in size. The gist of the method: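 Intracellular ATP, by CellTiter-Glo luminescence, defines viability. HCT-116 p53RE-bla cells, 4,000 per well, were compound-treated in the presence of rat liver microsomes and NADPH for 16 h at 37 C.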
A short description of test [7]: p53 small molecule agonists, cell-based qHTS assay: qHTS cell viability counter screen (AID 1963581). Note: nearly all actives have a fitted effect of over 45% in size. The gist of the method: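 In the same plates used for the p53 bla reporter, HCT-116 cells given compounds for 16 h at 37 C received CellTiter-Glo; luminescence was recorded 30 min later at room temperature.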
Test [8] is described as follows: p53 small molecule agonists, cell-based qHTS assay (AID 1963582; active = well fitted activation curve with a large enough effect in the signal ratio in the repeat runs, not every such curve was filed as active; the % refers to the signal ratio). The gist of the method: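 Compounds are pin-transferred in DMSO onto p53RE-bla cells and incubated 16 h at 37 C. The B/G FRET beta-lactamase substrate is then applied for 2 h at RT and fluorescence recorded.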
Test [9] deals with 5-hydroxytryptamine receptor 2A (Homo sapiens) (UniProt P28223). As to the kind of experiment: 5-hydroxytryptamine receptor 2A (HTR2A) small molecule antagonists, cell-based qHTS assay (AID 1963586). Note: nearly all actives have a fitted effect of over 45% in size. The method in brief:
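Antagonist-mode intracellular calcium assay: DOI (4 nM) added after 5 min compound pre-incubation at room temperature to dye-loaded HTR2A-CHO cells. Fluorescence followed for 3 min, sampled every second.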

The target is the same in test [10]. The test is described as follows: 5-hydroxytryptamine receptor 2A (HTR2A) small molecule agonists, cell-based qHTS assay (AID 1963587). Note: nearly all actives have a fitted effect of over 30% in size. The method in brief:
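Kinetic calcium-flux fluorescence (2 min, 1 sec intervals) after compound addition in agonist mode. HTR2A-CHO cells were cultured 18 h, then dye-loaded 1 h at 37 C.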

Test [11] deals with Muscarinic acetylcholine receptor M1 (Homo sapiens) (UniProt P11229). As to the kind of experiment: Cholinergic receptor muscarinic 1 (CHRM1) small molecule antagonists, cell-based qHTS assay (AID 1963588). Note: nearly all actives have a fitted effect of over 40% in size. The method in brief:
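CHRM1-CHO calcium-flux assay, antagonist mode. Cells were seeded 18 h, dye-loaded 1 h at 37 C and given compound for 5 min at RT, then acetylcholine was added at 50nM. FDSS fluorescence was read 3 min; 15 concentrations, three runs.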

Test [12] in a line: cAMP Responsive Elements (CRE) small molecule agonists, cell-based qHTS assay (AID 1963590). The method in brief:
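Cell line: CRE-bla HEK 293T; medium DMEM/10% dialyzed FBS/0.1 mM NEAA/1 mM pyruvate/25 mM HEPES; 3 h compound exposure; beta-lactamase FRET readout after 2 h substrate loading at RT.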

Test [13] can be described thus: cAMP Responsive Elements (CRE) small molecule antagonists, cell-based qHTS assay (AID 1963591; active = well fitted inhibition curve with a large enough effect in the signal ratio in the repeat runs, not every such curve was filed as active; the % refers to the signal ratio). The gist of the method:
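Inhibition of NKH477-driven (0.25 uM final) CRE-beta-lactamase signal in HEK293T cells, 3 h compound exposure at 37 °C, detected by FRET substrate fluorescence.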

The target in test [14] is Beta-2 adrenergic receptor (Homo sapiens) (UniProt P07550). As to the kind of experiment: Adrenergic beta2 receptor (ADRB2) small molecule antagonists, cell-based qHTS assay (AID 1963592). Note: series mostly up to about 92 µM; nearly all actives have a fitted effect of over 50% in size. The gist of the method:
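Cells (CHO, stable ADRB2 overexpression) incubated 18-20hr at 37C; compounds added from DMSO; agonist mix (1nM isoproterenol, 100uM IBMX, 25uM Ro-20-1724) added; 0.5hr RT; d2-cAMP and anti-cAMP-cryptate added; 1hr RT; 665/615 nm read.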

For test [15] the target is unchanged. The test is described as follows: Adrenergic beta2 receptor (ADRB2) small molecule agonists, cell-based qHTS assay (AID 1963593).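 Note: CHO cells stably overexpressing human ADRB2.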 The method in brief:
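CHO cells stably over-expressing ADRB2 were plated overnight at 37C, then dosed with compounds plus a stimulation mix containing 100uM IBMX and 25uM Ro-20-1724 for 0.5hr at room temperature. cAMP was measured by HTRF competition, 1hr.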

Test [16] deals with D(2) dopamine receptor (Homo sapiens) (UniProt P14416). The test is described as follows: Dopamine D2 receptor (DRD2) small molecule agonists, cell-based qHTS assay (AID 1963594). Note: nearly all actives have a fitted effect of over 35% in size. The gist of the method:
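cAMP accumulation in DRD2-HEK293 cells measured by HTRF after 1 h detection; compounds added 10 min before NKH477 (200nM […]) forskolin-analogue stimulation, 30 min at room temperature, with Ro20-1724 present at 0.1 mM final.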

Test [17] has the same target. As to the kind of experiment: Dopamine D2 receptor (DRD2) small molecule antagonists, cell-based qHTS assay (AID 1963595; active = well fitted inhibition curve with a large enough effect in the signal ratio in the repeat runs, with a control signal flat; the % refers to the signal ratio). The method in brief: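 HTRF cAMP read-out at 665 and 620 nm emission (340 nm excitation). Antagonist mode: compounds were tested against 12 nM quinpirole in DRD2-HEK293 cells, with 200 nM NKH477 raising cAMP and 0.1 mM Ro20-1724 blocking its breakdown.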

Test [18] is described as follows: p53 small molecule agonists, cell-based qHTS assay with rat liver microsomes (AID 1963578). The method in brief:
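Metabolic activation is supplied by rat liver microsomes with NADPH (each 0.5 mg/mL final). p53RE-bla cells incubate with compound 16 h at 37 C; reporter activity is measured by LiveBLAzer fluorescence.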

The target of test [19] is Muscarinic acetylcholine receptor M1 (Homo sapiens) (UniProt P11229). The test is described as follows: Cholinergic receptor muscarinic 1 (CHRM1) small molecule agonists, cell-based qHTS assay (AID 1963589). Note: nearly all actives have a fitted effect of over 35% in size. The method in brief:
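Each compound was tested at 15 concentrations across three independent runs on dye-loaded CHO cells stably expressing human CHRM1, reading intracellular calcium fluorescence kinetically at 1 sec intervals.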

Records with an inconclusive call do not appear. The source made the active and inactive calls. Unless noted, calls come from the whole dose curve.

Chain of 5-hydroxytryptamine receptor 2A (Homo sapiens) (P28223 whole entry, looked up): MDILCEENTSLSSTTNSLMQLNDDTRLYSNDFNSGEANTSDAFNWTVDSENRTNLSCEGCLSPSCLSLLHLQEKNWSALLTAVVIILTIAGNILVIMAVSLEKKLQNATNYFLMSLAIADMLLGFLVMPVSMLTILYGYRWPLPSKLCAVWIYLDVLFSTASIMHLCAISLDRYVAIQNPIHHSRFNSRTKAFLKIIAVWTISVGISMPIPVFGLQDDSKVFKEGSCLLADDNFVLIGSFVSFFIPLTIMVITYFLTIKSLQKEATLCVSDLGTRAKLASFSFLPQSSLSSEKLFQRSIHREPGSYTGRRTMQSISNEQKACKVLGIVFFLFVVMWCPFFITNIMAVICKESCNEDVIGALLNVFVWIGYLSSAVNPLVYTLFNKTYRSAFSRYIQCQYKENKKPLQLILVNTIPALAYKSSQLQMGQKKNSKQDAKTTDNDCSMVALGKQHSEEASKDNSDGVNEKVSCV
Chain of Muscarinic acetylcholine receptor M1 (Homo sapiens) (P11229 whole entry, looked up): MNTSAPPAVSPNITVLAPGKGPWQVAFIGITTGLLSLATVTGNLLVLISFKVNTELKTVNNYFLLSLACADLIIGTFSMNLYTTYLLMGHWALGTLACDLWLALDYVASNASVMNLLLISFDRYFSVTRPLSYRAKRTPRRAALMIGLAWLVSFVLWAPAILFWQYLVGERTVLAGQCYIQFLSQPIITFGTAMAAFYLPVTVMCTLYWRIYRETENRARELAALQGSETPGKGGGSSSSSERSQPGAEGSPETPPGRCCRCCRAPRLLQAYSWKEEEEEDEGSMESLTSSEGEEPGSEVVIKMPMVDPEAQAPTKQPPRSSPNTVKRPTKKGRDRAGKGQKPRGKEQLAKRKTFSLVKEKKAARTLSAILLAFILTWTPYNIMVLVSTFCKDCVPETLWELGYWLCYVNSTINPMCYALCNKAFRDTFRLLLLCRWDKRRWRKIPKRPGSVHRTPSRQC
Chain of D(2) dopamine receptor (Homo sapiens) (P14416 whole entry, looked up): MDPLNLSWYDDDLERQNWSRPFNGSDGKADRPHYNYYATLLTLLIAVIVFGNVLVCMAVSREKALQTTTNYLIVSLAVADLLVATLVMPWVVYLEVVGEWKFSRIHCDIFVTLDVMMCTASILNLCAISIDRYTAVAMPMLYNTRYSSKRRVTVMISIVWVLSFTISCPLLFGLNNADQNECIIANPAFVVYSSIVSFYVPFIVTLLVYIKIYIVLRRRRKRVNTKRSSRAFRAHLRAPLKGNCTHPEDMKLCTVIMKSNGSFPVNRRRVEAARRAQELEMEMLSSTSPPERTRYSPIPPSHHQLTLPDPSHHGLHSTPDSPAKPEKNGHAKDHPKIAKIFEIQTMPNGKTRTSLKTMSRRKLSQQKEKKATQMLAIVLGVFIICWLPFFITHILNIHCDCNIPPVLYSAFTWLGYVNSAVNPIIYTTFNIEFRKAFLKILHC
Chain of Beta-2 adrenergic receptor (Homo sapiens) (P07550 whole entry, looked up): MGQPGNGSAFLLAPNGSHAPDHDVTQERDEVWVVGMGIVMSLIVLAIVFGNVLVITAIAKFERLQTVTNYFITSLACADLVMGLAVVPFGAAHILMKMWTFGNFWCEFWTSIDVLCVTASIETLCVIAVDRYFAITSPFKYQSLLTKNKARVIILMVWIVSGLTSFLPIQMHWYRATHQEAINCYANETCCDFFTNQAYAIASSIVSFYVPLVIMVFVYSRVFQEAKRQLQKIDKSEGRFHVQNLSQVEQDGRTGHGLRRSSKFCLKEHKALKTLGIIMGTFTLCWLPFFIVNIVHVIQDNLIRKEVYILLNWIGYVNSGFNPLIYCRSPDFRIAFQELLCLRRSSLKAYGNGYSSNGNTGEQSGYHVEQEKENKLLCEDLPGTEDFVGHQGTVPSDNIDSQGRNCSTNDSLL

Consider `COP(=S)(OC)Oc1ccc(S(=O)(=O)N(C)C)cc1`, for which the Potency entry in test [1], in test [2], in test [3], in test [5], in test [6] and in [7] was “inactive” in each case. Besides, the Potency entry in test [8], in [9], in test [10], in test [11], in [12] and in [13] was “inactive” throughout. For the same compound, the Potency entry in [14], in test [15], in [16] and in test [17] was “inactive” throughout. Further, the Potency in test [4] was 1290 nM (active).

For the compound `COc1cc(OC)nc(Oc2cccc(Oc3nc(OC)cc(OC)n3)c2C(=O)O)n1`, the Potency entry in test [1], in [2], in [3], in test [4], in [18] and in [7] was “inactive” throughout. For the same compound, the Potency entry in test [8], in test [9], in test [10], in test [11], in test [19] and in test [12] was “inactive” in each case. In addition, the Potency entry in [14], in test [16] and in test [17] was “inactive” in each case.

Regarding `Cc1cc(Cl)ccc1O`, the Potency entry in test [1], in test [2], in [3], in test [4], in [18] and in test [5] was “inactive” throughout. Moreover, the Potency result in test [6], in [7], in test [8], in test [9], in [10] and in test [11] was “inactive” in each case. For the same compound, the Potency entry in test [12], in test [13], in [14], in test [15], in [16] and in test [17] was “inactive” in each case.

Regarding `CN(C)NC(=O)CCC(=O)O`, the Potency result in test [1], in test [2], in test [3], in [4], in test [18] and in [5] was “inactive” throughout. Moreover, the Potency entry in test [7], in test [8], in test [9], in test [10], in [11] and in test [19] was “inactive” in each case. The Potency result in [12], in [13], in test [15], in test [16] and in [17] was “inactive” throughout.

In the case of `CCN(CC)N=O`, the Potency result in [1], in [2], in test [3], in test [4], in test [18] and in test [5] was “inactive” in each case. In addition, the Potency entry in test [6], in test [7], in test [8], in test [12], in [13] and in [14] was “inactive” each time. In addition, the Potency result in [16] and in test [17] was “inactive” in each case.

For the compound `C=CC(=O)OCCCCCC(C)C`, the Potency result in test [1], in test [2], in test [3], in test [4], in test [18] and in test [5] was “inactive” throughout. For the same compound, the Potency result in test [6], in test [7], in test [8], in [9], in test [10] and in [11] was “inactive” each time. The Potency result in [19], in test [12], in test [14] and in test [17] was “inactive” throughout.

As for `O=C(O)C(F)(F)C(F)(F)C(F)(F)C(F)(F)C(F)(F)C(F)(F)C(F)(F)F`, the Potency result in test [1], in test [2], in [3], in test [4], in test [18] and in [5] was “inactive” throughout. In addition, the Potency result in [6], in [7], in [8], in test [9], in test [10] and in test [19] was “inactive” throughout. Besides, the Potency entry in [12], in test [13], in test [14], in test [15], in test [16] and in [17] was “inactive” throughout.

Turning to `CC(=[OH+])/C=C(/C)[O-].CC(=[OH+])/C=C(\C)[O-].CC(=[OH+])/C=C(\C)[O-].[Al]`, the Potency entry in [1], in [2], in test [3], in test [4], in test [18] and in [5] was “inactive” each time. The Potency entry in test [6], in test [7], in test [8], in test [9], in [10] and in [11] was “inactive” throughout. For the same compound, the Potency entry in test [19], in test [12], in test [13], in test [14], in test [16] and in test [17] was “inactive” each time.

For the origin of these results see PubChem BioAssay (Tox21).
